In the supplement of paper PMC8047044 one finds neurite formation score data, which are given here for 39 compounds.

“And” between values parts separate entries of the source, which are not always exact repeats. Identical values can stand only once. Counter-ions that a name gives are not always drawn.

The test system of this experiment is Neuro-2a. Put plainly: neurite formation score, plate-normalized to DMSO control mean 5.04 (score (0-8 scale)); higher = more or longer neurites. As to conditions: 1 µM. As for the experimental part:
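Neuro-2a mouse neuroblastoma cells in PLL-coated 96-well plates were pre-treated for 1 h in DMEM(+) with each kinase inhibitor at 1 µM, then switched to serum-free DMEM(-) with inhibitor to induce neurite outgrowth and fixed about 2-3 h later. Three blinded observers scored neurite formation from 0 (no neurites) to 8 (long neurites on almost all cells).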
In turn, `CNC(=O)c1cc(Oc2ccc(NC(=O)Nc3ccc(Cl)c(C(F)(F)F)c3)c(F)c2)ccn1` [Regorafenib hydrochloride] yielded a neurite formation score of 3.69.

As to `C#Cc1cccc(Nc2ncnc3cc(OCCOC)c(OCCOC)cc23)c1` [Erlotinib Hydrochloride], the neurite formation score stood at 4.57.

In the case of `COc1ccc(-c2ccc3c(N4CCOCC4)nc(N4C[C@@H](C)O[C@@H](C)C4)nc3n2)cc1CO`, the neurite formation score was 4.36.

The compound `CNC(=O)c1nn(C)c2c1C(C)(C)Cc1cnc(Nc3ccc(N4CCN(C)CC4)cc3)nc1-2` had a neurite formation score of 3.29.

The compound `Oc1cccc(-c2nc(N3CCOCC3)c3oc4ncccc4c3n2)c1` showed a neurite formation score of 5.24.

On to `Cn1c(=O)c(F)c(Nc2ccc(I)cc2F)c2c(=O)n(C[C@@H](O)CO)cnc21`, for which the neurite formation score is 4.88.

In turn, `N=C(N)NC(=N)NCCc1ccccc1` [Phenformin HCl] yielded a neurite formation score of 4.8.

Take `CNC(=O)c1ccc(C)c(-n2c(C)cc(OCc3ccc(F)cc3F)c(Br)c2=O)c1`: the neurite formation score is 3.57.

For `Cc1cc(C)c(/C=C2\C(=O)Nc3ccccc32)[nH]1`, the neurite formation score was 5.02.

Take `Cc1ccc(F)c(NC(=O)Nc2ccc(-c3cccc4[nH]nc(N)c34)cc2)c1` [Linifanib (ABT-869)]: the neurite formation score turned out to be 3.14.

`O=c1cc(-c2ccccc2)oc2c(O)c(O)ccc12` [7,8-Dihydroxyflavone] registered a neurite formation score of 4.21.

As for `COc1ccc(-c2cc3c(C)nc(N)nc3n([C@H]3CC[C@H](OCCO)CC3)c2=O)cn1`, the neurite formation score is 3.96.

Turning to `O=S(=O)(c1cccc2cnccc12)N1CCCNCC1` [Fasudil (HA-1077) HCl], the neurite formation score was determined as 4.24.

As to `Cc1cnc(Nc2ccc(F)cc2Cl)nc1-c1c[nH]c(C(=O)N[C@H](CO)c2cccc(Cl)c2)c1`, the neurite formation score is 3.69.

In the case of `COc1c(C)c(C(=O)c2ccc(N)c(C(=O)O)c2)n2ccccc12`, the neurite formation score stood at 4.96.

`CCC[C@H](NC(=O)/C(C#N)=C/c1cccc(Br)n1)c1ccccc1` returned a neurite formation score of 1.24.

For `O=c1oc2c(O)c(O)cc3c(=O)oc4c(O)c(O)cc1c4c23` [Ellagic acid], the neurite formation score worked out at 4.47.

`Cc1cc2c(F)c(Oc3ncnn4cc(OC[C@@H](C)O)c(C)c34)ccc2[nH]1` gave a neurite formation score of 4.57.

Turning to `C[S+]([O-])c1ccc(-c2nc(-c3ccc(F)cc3)c(-c3ccncc3)[nH]2)cc1` (centres undefined), the neurite formation score came to 4.57.

`CNC(=O)c1ccc(-c2cnc3ncc(Cc4ccc5ncccc5c4)n3n2)cc1F` yielded a neurite formation score of 5.14.

Regarding `CC(C)n1nc(-c2ccc3oc(N)nc3c2)c2c(N)ncnc21`, the neurite formation score stood at 3.96.

In turn, `CCNc1nc(Nc2cc(F)c(C(=O)N3CCOCC3)cc2OC)ncc1C(F)(F)F` had a neurite formation score of 3.21.

Regarding `COc1cc2/c(=N/c3ccc(Br)cc3F)nc[nH]c2cc1OCC1CCN(C)CC1` [Vandetanib (ZD6474)], the neurite formation score worked out at 4.8.

For the compound `C[C@@]1(C(=O)Nc2ccc(F)nc2)CCCN1c1nc(Nc2cc(C3CC3)n[nH]2)c2cccn2n1`, the neurite formation score came to 4.57.

In turn, `O=C1NCCSc2c1sc1ccc(O)cc21` returned a neurite formation score of 3.69.

Turning to `Cc1cc(CS(=O)(=O)c2ccccc2)cc(OCc2ccc(CN3CCC[C@@H]3CO)cc2)c1`, the neurite formation score is 4.69.

The compound `CNc1nc(Nc2cnn(C3CCN(C4COC4)CC3F)c2Cl)ncc1C(F)(F)F` (centres undefined) showed a neurite formation score of 4.88.

For `Nc1ncnc2c1c(-c1cccc(OCc3ccccc3)c1)cn2C1CC(CN2CCC2)C1` (centres undefined), the neurite formation score amounted to 3.24.

As for `Cc1nc(Nc2ncc(C(=O)Nc3c(C)cccc3Cl)s2)cc(N2CCN(CCO)CC2)n1`, the neurite formation score was determined as 1.57.

In turn, `Cn1c(=O)n(-c2ccc(C(C)(C)C#N)cc2)c2c3cc(-c4cnc5ccccc5c4)ccc3ncc21` displayed a neurite formation score of 2.9.

Turning to `CN1CCC(Nc2nc(Nc3ccc(Oc4ccccc4)cc3)c3c(=O)[nH]cc(Br)c3n2)CC1`, the neurite formation score is 3.29.

The compound `COc1cc(N2CCOCC2)ccc1Nc1ncc(F)c(Nc2ccccc2NS(C)(=O)=O)n1` registered a neurite formation score of 4.54.

As to `C[C@]1(O)C[C@@H](c2nc(-c3ccc4ccc(-c5ccccc5)nc4c3)c3c(N)nccn32)C1` [Linsitinib], the neurite formation score was 4.9.

On to `CC(C)(C)c1nc(-c2cccc(NS(=O)(=O)c3c(F)cccc3F)c2F)c(-c2ccnc(N)n2)s1`, for which the neurite formation score is 5.02 and 5.29.

The compound `CCCCCCCCCCCCCCCCCC(=O)OC[C@H](CO)OC(=O)CCCCCCCCCCCCCCCCC` [1,2-Distearoyl-sn-glycerol] came in with a neurite formation score of 4.54.

Turning to `Cc1cn(-c2cc(NC(=O)c3ccc(C)c(Nc4nccc(-c5cccnc5)n4)c3)cc(C(F)(F)F)c2)cn1` [Nilotinib(AMN-107)], the neurite formation score amounted to 4.57.

In turn, `Cc1cc(C)nc(NS(=O)(=O)c2ccc(NC(=S)NC(=O)COc3ccc(Br)cc3Cl)cc2)n1` registered a neurite formation score of 3.9.

As for `CNC(=O)c1cccc(-c2ccc3c(N4CCOC[C@@H]4C)nc(N4CCOC[C@@H]4C)nc3n2)c1`, the neurite formation score came to 4.29.

`O=S(=O)(NCCNC/C=C/c1ccc(Br)cc1)c1cccc2cnccc12`: the neurite formation score stood at 4.54.
